# Compounds with a hit are over-represented: about 2.7% of the library has one in this group of screens.
# Nrf2 activator = activates Nrf2 signaling | Potency, µM (doses to about 46.1 µM), usual class: activators | AID 624171 | actives 0.31% (n = 410,000) | AREc32 ARE-luciferase reporter (MCF7-derived line), luminescence, 24 h; further: nearly all actives have a fitted effect of over 65% in size
#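 Luminescent ARE reporter assay in AREc32_Fluc cells: overnight plating at 37 deg C, 24 hr compound incubation, Steady-Glo added, 30 min RT before reading.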
# LDHA inh = blocks human lactate dehydrogenase A | actives 0.15% (n = 480,000) | activity change, % (values are at about 110 or 230 µM) | P00338 | purified LDHA, NADH/diaphorase-resazurin fluorescence; stronger effect = lower value; in the data active means activity change below about -30%; inconclusive means mostly about -25% to -30%
#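 Human LDH5 at 2 nM final in Tris HCl pH 7.4 with 0.06 mM NADH and 0.2 mM pyruvate, reacted 5 minutes at room temperature. Remaining NADH coupled via diaphorase/resazurin; resorufin fluorescence read at 0 and 20 minutes, normalized to enzyme-free and DMSO wells.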
# mIDH1 inhibitor = human IDH1 R132H inhibition. O75874. IDH1-R132H enzyme, NADPH consumption, diaphorase/resazurin fluorescence. Potency, µM (titrated, usually from 76.6 µM), usual class: inhibitors. actives 0.093% (n = 390,000); further: nearly all actives have a fitted effect of over 65% in size
#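 IDH1-R132H (0.5 ug/mL dispensed) in pH 7.5 Tris buffer was preincubated 30 min with compound, then given a substrate mix of 0.016 mM NADPH and 2 mM alpha-KG for 80 min at room temperature; remaining NADPH was read by diaphorase/resazurin fluorescence.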
# Nrf2 inh = Nrf2 pathway inhibition | Potency, µM (titrated, usually from 46 µM), usual class: inhibitors | A549 ARE-Fluc reporter, luciferase luminescence, 18-24 h | actives 2.1% (n = 360,000); further: nearly all actives have a fitted effect of over 60% in size
#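 A549 ARE_Fluc cells, 5000/well, 5% FBS OPTI-MEM; compounds in dose-response, 18-24 h at 37 °C/5% CO2; CellTiter-Fluor viability read (Ex 405/Em 525), then BugLite luciferase luminescence = Nrf2 activity.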
# 12-LOX inh = blocks human arachidonate 12S-lipoxygenase | P18054 | purified 12hLO, xylenol orange hydroperoxide absorbance | Potency, µM (highest dose often 108 µM), hits mostly inhibitors | actives 1.1% (n = 580,000) | AID 1671190
# Target sequence (P18054 whole entry, looked up): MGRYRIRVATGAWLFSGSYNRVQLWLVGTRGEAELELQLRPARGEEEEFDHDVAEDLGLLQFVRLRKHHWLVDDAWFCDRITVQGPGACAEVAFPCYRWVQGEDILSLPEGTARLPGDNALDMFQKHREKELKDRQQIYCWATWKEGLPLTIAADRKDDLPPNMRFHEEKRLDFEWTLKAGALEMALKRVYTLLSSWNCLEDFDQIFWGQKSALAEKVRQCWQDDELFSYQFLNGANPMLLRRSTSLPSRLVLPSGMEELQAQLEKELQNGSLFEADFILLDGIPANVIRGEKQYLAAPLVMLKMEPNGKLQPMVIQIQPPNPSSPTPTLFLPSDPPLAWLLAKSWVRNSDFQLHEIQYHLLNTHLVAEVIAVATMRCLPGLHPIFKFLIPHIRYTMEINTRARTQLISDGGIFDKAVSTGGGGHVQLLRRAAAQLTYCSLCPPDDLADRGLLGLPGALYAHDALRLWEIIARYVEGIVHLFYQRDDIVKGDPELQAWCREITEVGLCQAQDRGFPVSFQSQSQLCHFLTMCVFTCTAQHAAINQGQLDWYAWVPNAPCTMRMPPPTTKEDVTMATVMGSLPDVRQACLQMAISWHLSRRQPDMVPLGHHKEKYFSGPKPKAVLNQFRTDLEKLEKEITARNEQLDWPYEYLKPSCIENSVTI
#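 Purified human 12hLO at 150 nM in 25 mM Hepes, 0.01% Triton X-100, pH 7.0, preincubated 15 min at room temperature with compound. Reaction started with 40 uM arachidonic acid, 30 min at room temperature. Hydroperoxide measured by Fe-xylenol orange, 573/405 nm absorbance ratio.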
# A549 tox = A549 cytotoxicity, counter-screen for Nrf2 inhibitors. actives 0.16% (n = 390,000). Potency, µM (highest dose often 46 µM), usual class: inhibitors. A549 ARE-Fluc cells, CellTiter-Fluor viability, 18-24 h
#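 Cytotoxicity counterscreen: CellTiter-Fluor fluorescence was measured in A549 ARE_Fluc cells after 18-24 h of compound exposure in a concentration series. The subsequent BugLite luminescent read reports ARE-luciferase activity.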
# A number is an active result; i = inactive; ? = inconclusive; nt = no result given; [ ] = remark or other dose. Unless noted, the call rests on the fitted dose curve; in most records, active means well fitted curve in the direction sought with a large enough effect; inconclusive means small, poorly fitted or top-dose-only effect, or another doubt; inactive means no such curve, though single readings can be large; an effect the other way counts as inactive or inconclusive.
SMILES,Nrf2 activator,LDHA inh,mIDH1 inhibitor,Nrf2 inh,12-LOX inh,A549 tox
CC(C)c1ccc(CCNC(=S)Nc2ccc(Cl)cc2Cl)cc1,nt,i,nt,nt,14.1µM,nt
CCn1nc(C(=O)OCC(=O)N2CCCC2)c2ccccc2c1=O,nt,i,nt,nt,i,nt
Nc1nccnc1C(=O)Nc1ccc(C(=O)NCc2ccc(F)cc2)cc1,nt,i,nt,nt,i,nt
CCN1CCC2(CC1)Cc1ccccc1CN(C(=O)C1CCCC1)C2,nt,nt,nt,nt,i[6.33 µM],nt
O=C(O)c1ccc(S(=O)(=O)NC2CCCc3ccccc32)cc1 (stereo not given),i,i,i,i,i,i
CCC(C)NC(=O)CSc1nnc(C(=O)Nc2ccc(C)cc2)s1 (stereo not given),nt,i,nt,nt,i,nt
COc1ccccc1C(=O)NCCC(=O)Nc1ccc(S(=O)(=O)Nc2ncccn2)cc1,i,i,i,i,i,i
CNc1c2cccc(C)c2nc2c(C(=O)NCCN(C)C)cccc12,i,i,i,1.46µM,?,4.61µM
Cc1noc(C)c1-c1nc(N2CCN(C)CC2)c2ccccc2n1,nt,nt,nt,nt,18µM,nt
COc1ccc(CCNC(=S)Nc2ccc(C(C)C)cc2)cc1,i,i,i,i,39.8µM,i
CN(CCOc1ccccc1)C(=O)c1cc(Cl)c[nH]1,nt,i,nt,nt,i,nt
COc1ccc(CNCc2cc3c(C(C)(C)C)nn(-c4ccccc4)c3[nH]c2=O)cc1,i,i,i,18µM,i,i
CCc1ccc(Nc2n[n+](-c3ccccc3)c(-c3ccc(N(CC)CC)cc3)s2)cc1,i,i,i,?,40µM,?
COc1ccc(CNC(=O)c2cc(-c3ccc(C)c(C)c3O)n[nH]2)cc1,nt,i,nt,nt,i,nt
Cc1ccc2nc(NC(=O)c3cc(-c4ccco4)nc4ccccc34)sc2c1,i,i,i,23µM,?,i
NC(=S)N/N=C/c1ccc(-c2cc(Cl)ccc2Cl)o1,i,i,i,i,22.4µM,i
CCOC(=O)c1cc(NC(=O)c2ccccc2)ccc1N1CCOCC1,nt,i,nt,nt,i,nt
Cc1sc(NC(=O)c2ccco2)c(C(Nc2ccccn2)c2ccccc2)c1C (stereo not given),i,i,i,21µM,i,i
COC(=O)c1ccc2nc(-c3ccco3)c(Cc3cccc(Cl)c3)n2c1,5.6µM,i,nt,nt,16µM,nt
O=C(COc1ccc([N+](=O)[O-])cc1)N1CCC(c2nc3ccccc3s2)CC1,i,i,i,15µM,i,i
CCc1ccc(Nc2n[n+](-c3ccccc3)c(-c3ccc(OCc4ccccc4)cc3)s2)cc1,i,i,i,?,22µM,i
Cc1cc(=O)oc2cc(OCC(=O)Nc3ccc(C(N)=O)cc3)ccc12,nt,i,nt,nt,i,nt
COc1cc(CN(C)CCc2ccccn2)cc(OC)c1OC,i,-30.6,i,?,?,i
N#Cc1ccc(CNCCN2CCCC2)cc1,nt,i,nt,nt,?,nt
CC(=O)c1ccc(N2CCN(C(=O)c3cn(-c4ccccc4)nc3-c3cccnc3)CC2)cc1,nt,i,nt,nt,i,nt
SMILES,Nrf2 activator,LDHA inh,mIDH1 inhibitor,Nrf2 inh,12-LOX inh,A549 tox
CC(=O)c1cccc(NC(=S)NCCc2ccc(Cl)cc2)c1,i,i,i,i,?,i
Cc1ccc(-n2c(C)nnc2SC(C)C(=O)Nc2cc(C)on2)cc1 (stereo not given),nt,i,nt,nt,?,nt
CC(C)Oc1ccc(CNC(=O)C2Cn3cccc3C(=O)N2Cc2ccccc2)cc1 (stereo not given),nt,nt,nt,nt,i,nt
CC1C(=O)N2CCCc3cc(S(=O)(=O)N(C)Cc4ccccc4)cc1c32 (stereo not given),i,i,i,i,i,i
CCCC(CCC)=NNC(=S)NC1CCCCC1,nt,i,nt,nt,?,nt
CN(C)C(CNC(=O)c1cc(Br)ccc1Cl)c1ccco1 (stereo not given),i,i,i,i,i,i
Cc1ccc(C(=O)CCC(=O)O)s1,nt,i,nt,nt,?,nt
CC(=O)Nc1ccc(-c2csc(NC(C)(C)C)n2)c(F)c1,nt,i,nt,nt,11µM,nt
O=C(Cn1ccc2ccc(F)cc21)Nc1ccc(CCO)cc1,nt,i,nt,nt,i,nt
CN1Cc2c(N3CCOCC3)nc(SCc3ccccc3)c(C#N)c2CC1(C)C,i,i,i,nt,i,i
Fc1ccc(-c2c[nH]c(=S)n2Cc2ccccc2)cc1,i,i,i,i,50µM,i
O=C(CSc1ccc(-c2ccco2)nn1)N1CCCC1,10µM,i,i,i,i,i
O=C(Nc1cccc(Cl)c1)N1CCN2C(=O)c3ccccc3C12c1ccccc1 (stereo not given),i,i,i,21µM,i,?
COc1ccc(S(=O)(=O)N2CCN(Cc3cc(OC)c(O)c(OC)c3)CC2)cc1,i,i,i,i,0.56µM,i
NNc1nc2ccc(F)cc2s1,i,i,i,i,6.3µM,i
